Broadly, the inhibition is the change of the read-out against control, counted positive when it falls.

The text below walks through data of PubChem BioAssay.

The source made the active and inactive calls.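 How the source made its calls, unless noted: active means inhibition of the reporter signal at or above 50%; inactive means inhibition below 50%.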

Assay [1] can be described thus: inhibitors of TNFa-induced NFkB p65 translocation, primary screen, imaging, HUVEC, MLSMR starter and 10KST1 sets (AID 438;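 active means inhibition above 20% together with a positive visual image hit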;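 further: compound added about 3h40 before a 20 min TNFalpha stimulation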;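 on inhibition: signal is the nuclear over cytoplasmic p65 intensity ratio per well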). The note with it: HUVEC TNFa-induced p65 nuclear translocation; cell count: measured here: nuclei count (cytotoxicity indicator), at 2.08 µM; inhibition: at 2 µM, stronger effect = higher value, 0% TNFa-plus-vehicle, 100% no-TNFa wells.
Assay [2] is described as follows: inhibitors of mutant huntingtin aggregation, primary screen, imaging, exon1htt(103Q)mCFP cells, high-content imaging (AID 483;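 active means visual image review flags a hit and inhibition of aggregation exceeds 20%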;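 further: compound exposure lasted 3 days before fixation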;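 on nuclei count: percent of the per-plate median nuclei count of sample wells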). Conditions: exon1htt(103Q)mCFP cell line, aggregate imaging, at 2 µM; inhibition of aggregation: stronger effect = higher value; nuclei count: measured here: cell count, toxicity.
Assay [3] in a line: inhibitors of E-selectin induction by TNFa, primary screen, imaging, HUVEC, immunofluorescence, MLSMR starter and 10KST1 sets (AID 487;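 active means visually confirmed hit in the image check and inhibition above 20%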;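 on inhibition: signal is fraction of cell area covered by stained E-selectin grains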;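 on nuclei count: 100% = median nuclei count of all wells on the same plate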). The note with it: HUVEC TNFalpha-induced E-selectin immunofluorescence imaging, at 2 µM; inhibition: stronger effect = higher value; nuclei count: measured here: cell number, toxicity.
Assay [4] has as its target Voltage-gated potassium channel subunit beta-2 (Rattus norvegicus) (UniProt P62483). The experiment in a line: KvBeta enzyme negative modulators, primary screen, biochemical, NADPH fluorescence (AID 622;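 active means fluorescence slope higher than the sample average by over 3 SD, cut at about -0.22 in these data, passing the limit was not always enough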;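 further: slope of raw intensity against log time taken from 70 to 1610 s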). Conditions: recombinant KvBeta, 4-cyanobenzaldehyde reduction, at 10 µM, stronger effect = higher value.
The target is the same in assay [5]. The experiment in a line: KvBeta positive modulators, primary screen, biochemical, NADPH fluorescence (AID 623;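 active means NADPH fluorescence slope more negative than the mean of all samples by about 3 SD, 99.7% confidence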;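 further: fluorescence intensity change per second fitted from 20 to 320 s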). The note with it: Recombinant KvBeta, NADPH fluorescence decrease slope, 10 min; at 10 µM; stronger effect = lower value.
The target of assay [6] is Alpha-2C adrenergic receptor (Homo sapiens) (UniProt P18825). As to the kind of experiment: modulators of alpha2C/GIRK thallium flux, primary screen, cell-based, HEK293 alpha2C/GIRK1/2 (AID 624;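 active means fluorescence slope after compound addition differing from the mean of all screened samples at 99.7% confidence, in either direction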;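 further: slope of fluorescence ratio to pre-addition baseline per second over 15 to 24 s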). The note with it: thallium flux BTC fluorescence, at 10 µM, actives lie on both sides.
A short description of assay [7]: inhibitors of Sendai virus-induced IRF3 signaling, primary screen, TLR/RLR signaling modifier project, cell-based, Sendai virus stimulus, luciferase, 10K MLSCN set (AID 602276;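 active means inhibition at or above 50% at 10 µM; inactive means inhibition below 50%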;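 further: firefly luciferase from ISG56 promoter only with Renilla not read in this screen; 0% = Sendai virus plus DMSO and 100% = medium plus DMSO without virus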). The note with it: HEK293 RL24 IRF3 luciferase reporter, at 10 µM, stronger effect = higher value. In general terms: A reporter such as luciferase makes a cellular process visible.
A short description of assay [8]: inhibitors of poly I:C-induced TLR3 signaling, primary screen, cell-based, poly I:C stimulus, luciferase, 10K MLSCN set (AID 602277). Conditions: HEK293-TLR3 RL24 IRF3 luciferase reporter, at 10 µM, stronger effect = higher value.

Alpha-2C adrenergic receptor (Homo sapiens), sequence (P18825 whole entry, looked up): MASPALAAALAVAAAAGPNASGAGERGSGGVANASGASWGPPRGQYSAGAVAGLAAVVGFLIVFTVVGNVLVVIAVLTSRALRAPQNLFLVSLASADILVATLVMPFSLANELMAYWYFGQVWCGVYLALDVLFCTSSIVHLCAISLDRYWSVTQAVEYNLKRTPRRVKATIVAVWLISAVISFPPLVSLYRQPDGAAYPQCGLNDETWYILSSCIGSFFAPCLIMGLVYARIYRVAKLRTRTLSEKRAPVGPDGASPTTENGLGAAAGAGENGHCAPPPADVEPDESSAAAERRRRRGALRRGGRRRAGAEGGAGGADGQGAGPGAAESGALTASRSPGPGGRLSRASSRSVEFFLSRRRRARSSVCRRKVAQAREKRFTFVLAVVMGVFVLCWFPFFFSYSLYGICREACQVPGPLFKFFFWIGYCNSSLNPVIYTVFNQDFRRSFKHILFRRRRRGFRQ
Voltage-gated potassium channel subunit beta-2 (Rattus norvegicus), sequence (P62483 whole entry, looked up): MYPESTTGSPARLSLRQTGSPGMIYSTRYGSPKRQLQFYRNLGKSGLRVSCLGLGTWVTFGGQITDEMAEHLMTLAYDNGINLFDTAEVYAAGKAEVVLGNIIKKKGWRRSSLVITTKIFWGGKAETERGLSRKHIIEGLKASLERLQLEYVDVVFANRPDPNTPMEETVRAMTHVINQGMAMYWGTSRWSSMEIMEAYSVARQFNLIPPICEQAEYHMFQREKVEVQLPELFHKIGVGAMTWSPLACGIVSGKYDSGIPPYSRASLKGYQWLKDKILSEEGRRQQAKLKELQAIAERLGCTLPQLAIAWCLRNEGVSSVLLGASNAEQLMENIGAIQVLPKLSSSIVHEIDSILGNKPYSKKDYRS

With `CC(=O)Nc1ccc(NC(=O)c2cc(C)nn2-c2ccccc2)cc1`, the cell count in assay [1] was 687. In addition, the inhibition was -6.1% (inactive) in assay [1], -36.4% (inactive) in assay [3], -3.81% (inactive) in assay [7] and 0.294% (inactive) in assay [8]. Further, the inhibition of aggregation in assay [2] was -15.3% (inactive). For the same molecule, the nuclei count was found to be 112% in assay [2] and 129% in assay [3]. For the same molecule, the fluorescence slope in assay [4] is -0.539 (inactive). Further, in assay [5], the NADPH fluorescence slope is -1.7e-06 (inactive). For the same molecule, the slope in assay [6] was 0.00394 (inactive).
In the case of `Cc1cc(Br)ccc1NC(=O)CCN1C(=O)c2ccncc2C1=O`, the cell count in assay [1] was 403. Further, the inhibition is 3.8% (inactive) in assay [1], 39.2% (inactive) in assay [3], -13.8% (inactive) in assay [7] and 13.1% (inactive) in assay [8]. In addition, the inhibition of aggregation in assay [2] was -19.7% (inactive). Moreover, the nuclei count in assay [2] was 96.6%; in assay [3], 89.7%. Also, the fluorescence slope in assay [4] is -0.51 (inactive). Further, the NADPH fluorescence slope in assay [5] is -3.1e-05 (inactive). In assay [6], the slope was 0.00525 (inactive).
On to `Cc1oc(-c2ccccc2F)nc1CS(=O)(=O)CC(=O)N1CCCCCC1`, for which the cell count in assay [1] stood at 712. Moreover, the inhibition in assay [1] was -1.1% (inactive); in assay [3], -40.3% (inactive); in assay [7], -6.49% (inactive); in assay [8], 1.53% (inactive). Besides, the inhibition of aggregation in assay [2] is -22.4% (inactive). Also, the nuclei count in assay [2] came to 116%; in assay [3], 117%. For the same molecule, the fluorescence slope in assay [4] was -0.57 (inactive). Also, in assay [5], the NADPH fluorescence slope was -9.9e-06 (inactive). In addition, the slope in assay [6] is 0.00627 (inactive).
In the case of `CCOc1ccccc1C1CC(=O)Nc2cc3c(cc21)OCO3` (centres undefined), the cell count in assay [1] turned out to be 266. In addition, the inhibition in assay [1] is 14.4% (inactive); in assay [3], -9.8% (inactive); in assay [7] it was 3.25% (inactive); in assay [8], 40.2% (inactive). Besides, the inhibition of aggregation in assay [2] was -18.8% (inactive). Further, the nuclei count in assay [2] was found to be 86.9%; in assay [3] it was 98.7%. Moreover, in assay [4], the fluorescence slope was -0.38 (inactive). Moreover, the NADPH fluorescence slope in assay [5] is -4.6e-05 (inactive). The slope in assay [6] was 0.00457 (inactive).
For the molecule `CC1(C)CC(=O)C(C=Nc2ccncc2)=C(O)C1`, the cell count in assay [1] was determined as 463. Moreover, the inhibition is 4.9% (inactive) in assay [1], -42.3% (inactive) in assay [3], -2.33% (inactive) in assay [7] and 10.3% (inactive) in assay [8]. For the same molecule, in assay [2], the inhibition of aggregation was 3.3% (inactive). For the same molecule, the nuclei count in assay [2] came out at 103%; in assay [3], 120%. Further, in assay [4], the fluorescence slope was -0.607 (inactive). Also, in assay [5], the NADPH fluorescence slope was 5e-06 (inactive). The slope in assay [6] was 0.00629 (inactive).
In the case of `COc1ccc(OC)c(C2=NOC(C(=O)Nc3cc(C)nn3-c3ccccc3)C2)c1` (centres undefined), in assay [1], the cell count came to 605. Also, the inhibition in assay [1] is 5.8% (inactive); in assay [3], 10.7% (inactive); in assay [7] it was 7.53% (inactive); in assay [8], 19.2% (inactive). In addition, the inhibition of aggregation in assay [2] was -4.1% (inactive). Besides, the nuclei count in assay [2] stood at 84.1%; in assay [3], 107%. For the same molecule, the fluorescence slope in assay [4] is -0.605 (inactive). Besides, in assay [5], the NADPH fluorescence slope is -4.8e-05 (inactive). Besides, the slope in assay [6] is 0.00657 (inactive).
With `CCc1nnc(NC(=O)CSc2nnc(-c3ccoc3C)n2CC(C)C)s1`, the cell count in assay [1] is 714. Also, the inhibition in assay [1] is 3.2% (inactive); in assay [3], 15.4% (inactive); in assay [7], 16.7% (inactive); in assay [8], 15.3% (inactive). In addition, the inhibition of aggregation in assay [2] was -3.8% (inactive). For the same molecule, the nuclei count in assay [2] was 110%; in assay [3] it was 91%. The fluorescence slope in assay [4] is -0.367 (inactive). In addition, in assay [5], the NADPH fluorescence slope is 4.9e-06 (inactive). Also, the slope in assay [6] is 0.0051 (inactive).
As to `N#CC1=C(N)OC2=C(CCC/C2=C/c2ccoc2)C1c1ccoc1` (centres undefined), in assay [1], the cell count turned out to be 413. The inhibition in assay [1] was -5.2% (inactive); in assay [3], -137% (inactive); in assay [7], -7.37% (inactive); in assay [8] it was -9.08% (inactive). Moreover, the inhibition of aggregation in assay [2] was -17.9% (inactive). The nuclei count in assay [2] was determined as 113%; in assay [3], 115%. Also, the fluorescence slope in assay [4] is -0.313 (inactive). Further, the NADPH fluorescence slope in assay [5] is -5.7e-05 (inactive). The slope in assay [6] is 0.00619 (inactive).
As for `CCOC(=O)c1ccc(NS(=O)C23CC4CC(CC(C4)C2)C3)cc1` (centres undefined), the cell count in assay [1] is 406. Further, the inhibition in assay [1] is -1.1% (inactive); in assay [3], -53.8% (inactive); in assay [7], -1.97% (inactive); in assay [8], 6.33% (inactive). Besides, the inhibition of aggregation in assay [2] was -7.1% (inactive). Moreover, the nuclei count in assay [2] was determined as 111%; in assay [3], 134%. In addition, the fluorescence slope in assay [4] is -0.458 (inactive). Further, the NADPH fluorescence slope in assay [5] was -9e-06 (inactive). The slope in assay [6] was 0.00476 (inactive).
For the molecule `CC(=O)c1ccc(OCC(O)CN2CCN(Cc3ccc4c(c3)OCO4)CC2)cc1` (centres undefined), the cell count in assay [1] amounted to 522. Moreover, the inhibition was 4.5% (inactive) in assay [1], -33.9% (inactive) in assay [3], 11.6% (inactive) in assay [7] and 40.6% (inactive) in assay [8]. In assay [2], the inhibition of aggregation is -3.8% (inactive). The nuclei count in assay [2] is 87.9%; in assay [3], 108%. Further, the fluorescence slope in assay [4] is -0.536 (inactive). In addition, the NADPH fluorescence slope in assay [5] was -4.2e-05 (inactive). For the same molecule, in assay [6], the slope was 0.0062 (inactive).
Regarding `Cc1ccc(S(=O)(=O)Cn2nnnc2CN(Cc2ccco2)Cc2cccs2)cc1`, the cell count in assay [1] was 324. The inhibition was -1.6% (inactive) in assay [1], -85.1% (inactive) in assay [3], 7.14% (inactive) in assay [7] and 6.8% (inactive) in assay [8]. Besides, the inhibition of aggregation in assay [2] is 6.8% (inactive). Besides, the nuclei count turned out to be 108% in assay [2] and 133% in assay [3]. For the same molecule, the fluorescence slope in assay [4] is -0.594 (inactive). Moreover, the NADPH fluorescence slope in assay [5] was -4.2e-05 (inactive). Further, the slope in assay [6] was 0.00355 (inactive).
Take `CCc1c(C(=O)Nc2cc(C)ccc2OC)[nH]c(C)c1C(C)=O`: the cell count in assay [1] stood at 313. Also, the inhibition in assay [1] is -1.7% (inactive); in assay [3] it was 2.7% (inactive); in assay [7], 23.1% (inactive); in assay [8], 27.6% (inactive). For the same molecule, in assay [2], the inhibition of aggregation is -4.5% (inactive). The values for the nuclei count in assay [2] and in assay [3] were 65.3% and 76.2%, respectively. The fluorescence slope in assay [4] is -0.424 (inactive). In assay [5], the NADPH fluorescence slope is 1.1e-05 (inactive). Further, the slope in assay [6] is 0.00495 (inactive).
Consider `Cc1sc2nc(SCC(=O)Nc3c(C)n(C)n(-c4ccccc4)c3=O)n(C)c(=O)c2c1C`, for which, in assay [1], the cell count was found to be 556. The inhibition in assay [1] is -8.3% (inactive); in assay [3] it was 13.4% (inactive); in assay [7], 5.86% (inactive); in assay [8], -5.09% (inactive). For the same molecule, in assay [2], the inhibition of aggregation is 9% (inactive). The nuclei count was 74.8% in assay [2] and 118% in assay [3]. Besides, the fluorescence slope in assay [4] is -0.376 (inactive). Moreover, the NADPH fluorescence slope in assay [5] was 1e-05 (inactive). For the same molecule, the slope in assay [6] was 0.00842 (inactive).
For the molecule `COc1ccccc1NC(=O)NC1(C(=O)N2CCC(O)CC2)CCCCC1`, in assay [1], the cell count came to 242. The inhibition in assay [1] is 3.9% (inactive); in assay [3] it was 1.6% (inactive); in assay [7], -0.183% (inactive); in assay [8] it was 2.89% (inactive). In assay [2], the inhibition of aggregation was 16.6% (inactive). Besides, the figures for the nuclei count in assay [2] and in assay [3] were 79.3% and 94%, respectively. Besides, the fluorescence slope in assay [4] is -0.605 (inactive). For the same molecule, the NADPH fluorescence slope in assay [5] is 1.9e-06 (inactive). In addition, the slope in assay [6] is 0.00897 (inactive).
